# The supplement of paper PMC6411743
# ± gives the standard deviation of the averaged measurements. About 6,200 targets were measured; listed, in parts, are those with the largest changes and a random draw of the rest.
# Tests used:
# Assay in all cases: NP40-soluble protein abundance relative to vehicle (solubility fold change) (ratio); higher = more soluble protein in presence of AMP-PNP
# A0A087WZ62 = tested on: A0A087WZ62
# How it was run: (§1)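 Crude Jurkat lysate, prepared by Dounce homogenisation, was exposed to eight concentrations from 0.1 to 10 mM for 10 min at room temperature and then 3 min at 37 °C. Solubilisation used 0.8% NP40 with benzonase for 60 min at 4 °C, followed by ultracentrifugation and TMT labelling of the supernatant for LC-MS/MS. After vsn normalisation of intensities, each value is the fold change against the detergent-processed vehicle within each replicate, across three independent experiments.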
# [1] = biological target: T1, A0A087X0V5|P29728|P29728-2 (UniProt P29728)
# T1 sequence (whole entry): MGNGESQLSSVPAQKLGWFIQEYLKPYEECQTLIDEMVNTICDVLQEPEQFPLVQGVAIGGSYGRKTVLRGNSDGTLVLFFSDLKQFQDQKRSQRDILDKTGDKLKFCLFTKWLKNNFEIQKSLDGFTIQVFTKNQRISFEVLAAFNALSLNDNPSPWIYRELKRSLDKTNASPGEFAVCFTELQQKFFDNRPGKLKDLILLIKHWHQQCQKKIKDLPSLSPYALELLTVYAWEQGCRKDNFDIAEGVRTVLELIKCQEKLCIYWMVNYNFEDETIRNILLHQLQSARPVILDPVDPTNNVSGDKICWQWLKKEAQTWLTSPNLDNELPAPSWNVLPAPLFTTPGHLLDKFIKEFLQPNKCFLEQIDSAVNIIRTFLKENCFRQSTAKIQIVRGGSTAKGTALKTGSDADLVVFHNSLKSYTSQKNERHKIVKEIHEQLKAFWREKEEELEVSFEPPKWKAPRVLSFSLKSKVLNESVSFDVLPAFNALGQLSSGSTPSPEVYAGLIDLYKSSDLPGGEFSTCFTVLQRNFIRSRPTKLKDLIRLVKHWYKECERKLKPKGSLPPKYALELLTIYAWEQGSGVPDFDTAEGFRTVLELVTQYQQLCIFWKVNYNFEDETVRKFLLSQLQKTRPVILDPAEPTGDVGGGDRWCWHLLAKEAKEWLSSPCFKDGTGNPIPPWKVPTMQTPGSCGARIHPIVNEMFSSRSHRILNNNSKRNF
# How it was run: as §1
# A0A087X1K6|H0YK05|Q9Y2Y9 = A0A087X1K6|H0YK05|Q9Y2Y9 (UniProt Q9Y2Y9)
# How it was run: as §1
# [2] = biological target: A0A087X1Z1|A0A0G2JPW5|A0A0G2JQX1|A0A0G2JSA7|Q96RT8|Q96RT8-2 (UniProt Q96RT8)
# How it was run: as §1
# [3] = biological target: A0A096LP25|Q2M2I8|Q2M2I8-2 (UniProt Q2M2I8)
# How it was run: as §1
# A0A087X1Z1|A0A0G2JPW5|A0A0G2JQX1|A0A0G2JSA7|Q96RT8|Q96RT8-2, sequence (Q96RT8 whole entry, one chain of several): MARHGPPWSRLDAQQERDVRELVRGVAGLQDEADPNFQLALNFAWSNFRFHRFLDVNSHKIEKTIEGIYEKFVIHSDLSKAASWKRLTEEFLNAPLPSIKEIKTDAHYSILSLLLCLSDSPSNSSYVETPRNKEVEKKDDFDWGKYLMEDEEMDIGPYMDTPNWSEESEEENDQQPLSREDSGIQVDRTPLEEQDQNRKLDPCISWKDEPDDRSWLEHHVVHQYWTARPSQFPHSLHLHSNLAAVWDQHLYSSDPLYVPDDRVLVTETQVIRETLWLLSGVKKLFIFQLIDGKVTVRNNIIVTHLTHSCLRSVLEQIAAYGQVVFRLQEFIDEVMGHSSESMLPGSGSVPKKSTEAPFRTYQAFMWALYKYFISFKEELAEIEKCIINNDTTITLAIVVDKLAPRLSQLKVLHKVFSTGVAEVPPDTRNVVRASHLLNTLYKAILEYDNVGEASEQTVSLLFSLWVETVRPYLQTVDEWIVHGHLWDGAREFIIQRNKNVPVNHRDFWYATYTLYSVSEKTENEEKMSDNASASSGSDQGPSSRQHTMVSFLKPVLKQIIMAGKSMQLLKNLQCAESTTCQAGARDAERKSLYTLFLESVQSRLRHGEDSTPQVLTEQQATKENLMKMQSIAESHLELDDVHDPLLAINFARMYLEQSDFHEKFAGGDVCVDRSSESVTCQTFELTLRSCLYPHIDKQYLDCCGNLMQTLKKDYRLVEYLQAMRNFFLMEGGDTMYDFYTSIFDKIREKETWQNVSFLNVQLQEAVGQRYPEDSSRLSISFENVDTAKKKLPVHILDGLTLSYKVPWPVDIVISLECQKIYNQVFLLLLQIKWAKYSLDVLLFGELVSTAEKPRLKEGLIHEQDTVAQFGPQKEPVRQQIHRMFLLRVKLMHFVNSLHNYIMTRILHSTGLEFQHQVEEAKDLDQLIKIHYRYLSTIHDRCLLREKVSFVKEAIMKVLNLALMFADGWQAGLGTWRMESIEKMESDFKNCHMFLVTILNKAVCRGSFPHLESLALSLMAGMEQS
# A0A087X1K6|H0YK05|Q9Y2Y9, sequence (Q9Y2Y9 whole entry, one chain of several): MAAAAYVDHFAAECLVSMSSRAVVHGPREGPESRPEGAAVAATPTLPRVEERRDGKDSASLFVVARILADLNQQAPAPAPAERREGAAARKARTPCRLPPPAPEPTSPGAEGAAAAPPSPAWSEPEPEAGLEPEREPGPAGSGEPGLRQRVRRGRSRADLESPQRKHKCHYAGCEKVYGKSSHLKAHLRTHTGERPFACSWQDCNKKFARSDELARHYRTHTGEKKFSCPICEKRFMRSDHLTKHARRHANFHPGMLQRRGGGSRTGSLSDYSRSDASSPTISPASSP
# A0A096LP25|Q2M2I8|Q2M2I8-2, sequence (Q2M2I8 whole entry, looked up, one chain of several): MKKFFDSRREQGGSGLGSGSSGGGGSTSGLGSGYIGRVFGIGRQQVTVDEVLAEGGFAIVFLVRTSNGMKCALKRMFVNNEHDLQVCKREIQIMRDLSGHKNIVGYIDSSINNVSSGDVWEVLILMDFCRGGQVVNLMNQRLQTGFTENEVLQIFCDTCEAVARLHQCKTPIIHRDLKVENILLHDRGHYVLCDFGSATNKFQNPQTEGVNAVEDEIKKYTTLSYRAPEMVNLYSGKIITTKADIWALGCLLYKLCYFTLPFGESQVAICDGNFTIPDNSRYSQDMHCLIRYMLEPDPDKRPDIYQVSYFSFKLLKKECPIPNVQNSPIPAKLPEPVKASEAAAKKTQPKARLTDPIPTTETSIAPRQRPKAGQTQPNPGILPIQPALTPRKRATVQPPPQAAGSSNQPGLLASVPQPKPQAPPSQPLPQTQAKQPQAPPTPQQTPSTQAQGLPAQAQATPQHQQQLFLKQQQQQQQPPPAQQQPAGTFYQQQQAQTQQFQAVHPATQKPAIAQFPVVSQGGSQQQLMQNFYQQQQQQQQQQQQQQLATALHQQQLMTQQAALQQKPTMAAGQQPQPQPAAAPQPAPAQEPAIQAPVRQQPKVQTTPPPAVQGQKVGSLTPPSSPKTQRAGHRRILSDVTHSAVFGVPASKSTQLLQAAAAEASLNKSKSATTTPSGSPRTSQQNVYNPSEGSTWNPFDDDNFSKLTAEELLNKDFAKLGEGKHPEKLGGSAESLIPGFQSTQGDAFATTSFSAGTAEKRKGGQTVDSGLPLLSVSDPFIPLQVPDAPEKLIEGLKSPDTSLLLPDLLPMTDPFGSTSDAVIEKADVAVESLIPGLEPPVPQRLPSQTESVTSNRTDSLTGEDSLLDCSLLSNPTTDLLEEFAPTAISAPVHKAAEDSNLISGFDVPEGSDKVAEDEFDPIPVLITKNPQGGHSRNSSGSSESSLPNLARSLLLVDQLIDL
structure (smiles),measurement,setting,value
Nc1ncnc2c1ncn2[C@@H]1O[C@H](COP(=O)(O)OP(=O)(O)NP(=O)(O)O)[C@@H](O)[C@H]1O [adenylyl imidodiphosphate],NP40-soluble protein abundance,A0A087WZ62; concentration: 6mM,0.952 ± 0.014
same,NP40-soluble protein abundance,A0A087WZ62; concentration: 8mM,0.946 ± 0.028
same,NP40-soluble protein abundance,A0A087WZ62; concentration: 10mM,0.936 ± 0.017
same,NP40-soluble protein abundance,[1]; concentration: 1mM,1.13 ± 0.0059
same,NP40-soluble protein abundance,[1]; concentration: 2mM,1.07 ± 0.091
same,NP40-soluble protein abundance,[1]; concentration: 4mM,1.26 ± 0.049
same,NP40-soluble protein abundance,[1]; concentration: 6mM,1.24 ± 0.086
same,NP40-soluble protein abundance,[1]; concentration: 8mM,1.358 ± 0.011
same,NP40-soluble protein abundance,[1]; concentration: 10mM,1.29 ± 0.02
same,NP40-soluble protein abundance,A0A087X1K6|H0YK05|Q9Y2Y9; concentration: 1mM,0.998 ± 0.029
same,NP40-soluble protein abundance,A0A087X1K6|H0YK05|Q9Y2Y9; concentration: 2mM,0.998 ± 0.03
same,NP40-soluble protein abundance,A0A087X1K6|H0YK05|Q9Y2Y9; concentration: 4mM,0.971 ± 0.024
same,NP40-soluble protein abundance,A0A087X1K6|H0YK05|Q9Y2Y9; concentration: 6mM,1.01 ± 0.016
same,NP40-soluble protein abundance,A0A087X1K6|H0YK05|Q9Y2Y9; concentration: 8mM,0.991 ± 0.03
same,NP40-soluble protein abundance,A0A087X1K6|H0YK05|Q9Y2Y9; concentration: 10mM,0.996 ± 0.0047
same,NP40-soluble protein abundance,[2]; concentration: 1mM,0.946 ± 0.021
same,NP40-soluble protein abundance,[2]; concentration: 2mM,1 ± 0.057
same,NP40-soluble protein abundance,[2]; concentration: 4mM,0.951 ± 0.032
same,NP40-soluble protein abundance,[2]; concentration: 6mM,0.972 ± 0.029
same,NP40-soluble protein abundance,[2]; concentration: 8mM,0.962 ± 0.018
same,NP40-soluble protein abundance,[2]; concentration: 10mM,0.96 ± 0.016
same,NP40-soluble protein abundance,[3]; concentration: 1mM,1.07 ± 0.02
same,NP40-soluble protein abundance,[3]; concentration: 2mM,1.11 ± 0.041
same,NP40-soluble protein abundance,[3]; concentration: 4mM,1.11 ± 0.026
same,NP40-soluble protein abundance,[3]; concentration: 6mM,1.09 ± 0.024
same,NP40-soluble protein abundance,[3]; concentration: 8mM,1.08 ± 0.02
same,NP40-soluble protein abundance,[3]; concentration: 10mM,1.11 ± 0.012
